Assay results published in PubChem BioAssay AID547 (Emory University Molecular Libraries Screening Center, 2006).
Screen size: about 1,300 compounds; about 10 (0.8%) were called active. The rule behind the calls is not given here. This excerpt belongs to a sample that is enriched for actives.

The molecules below were run against Chaperone protein DnaK (Escherichia coli (strain K12)) (UniProt P0A6Y8) (assay: blockers of bacterial DnaK function – luminescence, E. coli K12, primary screen (AID 547;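 note: tested at 10 µM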)). Settings: DnaK chaperone assay, luminescence read-out; stronger effect = lower value.
For `CN(N=O)c1cc(O)ccc1O`, the luminescence was 2.3e+06 cps (inactive). For `C[N+](C)(C)CC(=O)O`, the luminescence was 2.7e+06 cps (inactive). For `NC(Cc1cc(O)c(O)cc1O)C(=O)O` (stereo not given), the luminescence was 1.2e+06 cps (active). `CCN(CCCl)Cc1ccccc1Br` was tested, and the luminescence was 2.7e+06 cps (inactive). For `NC(Cc1ccc(N(CCCl)CCCl)cc1)C(=O)O` (stereo not given), the luminescence was 2.5e+06 cps (inactive). For `N[C@@H](CCl)C(=O)O`, the luminescence was 2.4e+06 cps (inactive). In the case of `CN(N=O)c1ccc(O)c(O)c1`, the luminescence is reported as 951000 cps (active). With `Oc1ccc2c3c1O[C@H]1c4[nH]c5ccccc5c4C[C@@]4(O)C(C2)N(CC2CC2)CCC314` (stereo not given in full) the luminescence was 2.5e+06 cps (inactive). `CCCN(CCC)CCc1ccc(O)c(O)c1` was tested, and the luminescence was 2.6e+06 cps (inactive). With `C[C@]12CC[C@H]3[C@@H](CCC4C[C@H](O)CC[C@@]43C)[C@@H]1CC[C@@H]2O` (stereo not given in full) the luminescence was 2.6e+06 cps (inactive).
